This is a sample that favours compounds with a hit; in the whole collection about 10% have one here.
12-hLO inh = blocks human 12-lipoxygenase activity | P18054 | purified 12-hLO, xylenol orange hydroperoxide absorbance | Potency, µM (series often up to 57.1 µM), most hits filed as inhibitors | 150,000 compounds, 0.12% hits | AID 1452; active = well fitted inhibition curve with a large enough effect; inconclusive = small, poorly fitted or top-dose-only effect; also: nearly all actives have a fitted effect of over 55% in size
Target sequence (P18054 whole entry, looked up): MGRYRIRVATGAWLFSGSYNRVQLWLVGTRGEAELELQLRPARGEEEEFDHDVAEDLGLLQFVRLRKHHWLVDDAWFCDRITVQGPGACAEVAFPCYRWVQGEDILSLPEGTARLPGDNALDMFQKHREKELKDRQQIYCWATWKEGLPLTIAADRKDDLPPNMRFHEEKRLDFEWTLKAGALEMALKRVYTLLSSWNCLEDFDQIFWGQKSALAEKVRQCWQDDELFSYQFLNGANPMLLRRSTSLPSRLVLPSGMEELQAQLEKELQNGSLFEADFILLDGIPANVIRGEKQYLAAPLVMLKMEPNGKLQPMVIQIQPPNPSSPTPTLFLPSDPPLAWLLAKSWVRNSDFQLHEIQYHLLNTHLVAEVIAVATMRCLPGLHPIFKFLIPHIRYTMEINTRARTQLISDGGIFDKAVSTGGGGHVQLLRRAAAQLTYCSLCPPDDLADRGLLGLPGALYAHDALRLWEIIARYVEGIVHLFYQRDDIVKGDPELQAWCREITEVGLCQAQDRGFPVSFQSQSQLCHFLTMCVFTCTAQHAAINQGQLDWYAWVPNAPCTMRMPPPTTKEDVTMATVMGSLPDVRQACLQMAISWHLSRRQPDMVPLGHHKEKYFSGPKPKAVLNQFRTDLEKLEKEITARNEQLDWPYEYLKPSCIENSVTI
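Hydroperoxide output read as Fe(III)-xylenol orange absorbance, 573-to-405 nm ratio, after 30 min reaction with 40 uM arachidonic acid. Enzyme: 150 nM purified human 12hLO, 15 min compound preincubation; 25 mM Hepes pH 7.0, room temperature.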
PNC inhibitor = blocks assembly of the perinucleolar compartment; PC3M PTB-GFP, PNC prevalence imaging, 16 h; stronger effect = lower value; activity change (PNC), negative = inhibition, % at 10 µM; AID 2417; 140,000 compounds, 3.1% hits;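 active = readout at or below -70, meaning at least 70% loss of cells showing the perinucleolar compartment, a nuclear body marking cancer cells; inconclusive = readout between -30 and a set limit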
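Compounds are pinned in duplicate onto adhered PC3M cells stably expressing GFP-tagged PTB and incubated 16 h at 37 C. Cells are then fixed, nuclei stained with Hoechst, and PNC-positive cells counted.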
HPGD inh = blocks human HPGD enzyme activity; AID 894; P15428; 150,000 compounds, 4.3% hits; purified HPGD, NADH fluorescence kinetic, PGE2 substrate; Potency, µM, usual class: inhibitors
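NADH formation kinetics: reaction with 30 uM PGE2 and 1 mM NAD+ (final), 20 nM enzyme, Tris-HCl pH 8 with Tween 20, after 15 min compound preincubation at room temperature. Fluorescence change, last versus first of five reads.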
Lamin A splicing = modulators of lamin A splicing. HeLa LMNA splicing GFP/RFP minigene ratio, 48 h. Potency, µM (highest dose often 46.1 µM), hits mostly inhibitors. 200,000 compounds, 0.01% hits. AID 1487; active = well fitted inhibition curve with a large enough effect in the signal ratio, with a control signal flat, not every such curve was filed as active; inconclusive = small, poorly fitted or top-dose-only effect, or effect the other way, or a change in a side signal; the % refers to the signal ratio
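S3 HeLa cells stably expressing lamin A-EGFP splicing minigene plus DsRed2, 600 cells/well, 48 h compound exposure at 37C. Laser-scanning cytometry; analysed as GFP (500-530 nm)/RFP (575-640 nm) total intensity ratio; 0.5% DMSO vehicle.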
ALDH1A1 inh = ALDH1A1 (human) enzyme inhibition; P00352; Purified ALDH1A1, NADH fluorescence, propionaldehyde substrate; Potency, µM (highest dose often 75.3 µM), hits mostly inhibitors; 220,000 compounds, 7.3% hits
Large screens that a line does not name were inactive; ! = a repeat was not active. Unless noted, calls follow the shape of the dose curve; as a rule, active = well fitted inhibition curve with a large enough effect (not every such curve was filed as active); inconclusive = small, poorly fitted or top-dose-only effect, or another doubt; inactive = no such curve, though single readings can be large or run the other way.

CCN=c1scc(C)n1/N=C/c1ccc(O)c(O)c1O	HPGD inh 7.1µM, ALDH1A1 inh 10µM
CSc1ccccc1C(=O)N1CCCCC1	none (no result: 12-hLO inh, PNC inhibitor, HPGD inh, Lamin A splicing)
CCOC(=O)C1(Cc2ccc(Cl)cc2)CCN(C(=O)c2sc(C)nc2C)CC1	Lamin A splicing inconclusive, ALDH1A1 inh 35µM (no result: 12-hLO inh, PNC inhibitor, HPGD inh)
NS(=O)(=O)c1ccc(CNC(=O)/C=C/c2ccc(Cl)c(Cl)c2)cc1	PNC inhibitor inconclusive
CC(C)(C)OC(=O)NCCCC1=CC2=CC(=O)C(C)(OC(=O)C3CCCC3)C(=O)C2=CO1 (stereo not drawn)	none (no result: PNC inhibitor, Lamin A splicing)
CCOC(=O)c1ccccc1NC(=O)c1cc(S(=O)(=O)N2CCOCC2)ccc1F	none
CCOC(=O)c1cc(C#N)c(SCC(=O)c2cc(C#N)c(SC)nc2C)[nH]c1=O	HPGD inh 1.41µM, ALDH1A1 inh 1.26µM
COc1cccc(NC(=O)CSc2nnc3[nH]c(=O)cc(-c4ccccc4)n23)c1	none (no result: 12-hLO inh, PNC inhibitor, HPGD inh, ALDH1A1 inh)
Cn1nc(-c2ccc(C(=O)N3CCN(Cc4ccccc4)CC3)cc2)c2ccccc2c1=O	HPGD inh 16µM, Lamin A splicing inconclusive
COc1ccc(Cc2nnc(SCC(=O)NCCc3ccccc3)o2)cc1	ALDH1A1 inh inconclusive
CCCC=O	ALDH1A1 inh 3.5µM (no result: PNC inhibitor, Lamin A splicing)
O=C(c1sccc1-n1cccc1)N1CCCC1	PNC inhibitor -83, ALDH1A1 inh inconclusive
CCc1nnc(NS(=O)(=O)c2ccc(NC(=S)NC(=O)c3ccccc3)cc2)s1	12-hLO inh inconclusive, Lamin A splicing inconclusive, ALDH1A1 inh inconclusive
COc1cc(Cl)cc(/C=C/c2ccc3ccccc3n2)c1OC(C)=O	PNC inhibitor -101, HPGD inh inconclusive, Lamin A splicing inconclusive, ALDH1A1 inh inconclusive
Cc1ccc(/C=C/C(=O)NCCc2c[nH]c3ccccc23)o1	ALDH1A1 inh 14.1µM (no result: 12-hLO inh, PNC inhibitor, HPGD inh)
CCOC(=S)SCC(=O)N1CCc2cc(OC)c(OC)cc2C1C1C(=O)CC(C)(C)CC1=O (stereo not drawn)	PNC inhibitor inconclusive
Cc1ccc(CNC(=O)[C@H](C)[C@H]2C[C@]2(C)[C@H](NC(=O)OCc2ccccc2)c2ccccc2)o1	HPGD inh 25µM!, Lamin A splicing inconclusive, ALDH1A1 inh 14µM!
CC(=O)c1c(C)[nH]c(C(=O)N2CCCCCC2)c1C	HPGD inh 13µM
CC1CCC2(CC1)NC(=O)N(CC(=O)N1CCc3ccccc3C1)C2=O (stereo not drawn)	none (no result: 12-hLO inh, PNC inhibitor, HPGD inh)
c1cncc(CNc2ccc3c(c2)OCO3)c1	ALDH1A1 inh 20µM
COc1ccc(NC(=S)Nc2ccccc2OC)c(OC)c1	ALDH1A1 inh 25µM (no result: 12-hLO inh, PNC inhibitor, HPGD inh, Lamin A splicing)
COc1ccc(CN(C)C(=O)CCl)cc1	ALDH1A1 inh 0.5µM (no result: 12-hLO inh, PNC inhibitor, HPGD inh, Lamin A splicing)
CCOc1ccc(-n2c(SCC(=O)NCc3ccco3)nc3c(c2=O)SCC3)cc1	PNC inhibitor inconclusive, ALDH1A1 inh 14.1µM
CC(NC(=O)c1ccccc1NC(=O)c1ccccc1)C(=O)N1CCOCC1 (stereo not drawn)	PNC inhibitor -97
CN(Cc1ccccc1)C(=O)C1CCN(S(C)(=O)=O)CC1	none (no result: 12-hLO inh, PNC inhibitor, HPGD inh, Lamin A splicing)
CCn1c(SCC(=O)N/N=C/C=C/c2ccccc2[N+](=O)[O-])nnc1-c1ccc(Cl)cc1	PNC inhibitor inconclusive, Lamin A splicing inconclusive, ALDH1A1 inh 4.5µM
Cn1nnnc1SCC(=O)N1c2ccccc2Sc2ccccc21	PNC inhibitor inconclusive
O=[N+]([O-])c1ccc(C2NS(=O)(=O)N=C3CCCCCN32)cc1 (stereo not drawn)	ALDH1A1 inh 28.2µM (no result: 12-hLO inh, PNC inhibitor, HPGD inh, Lamin A splicing)
Cc1ccc(-c2nc3cc(Cl)ccc3o2)cc1NC(=O)COc1ccc(F)cc1	none (no result: 12-hLO inh, PNC inhibitor, HPGD inh, ALDH1A1 inh)
Cc1cccc(Cn2cnc3c(nnn3Cc3ccccc3F)c2=O)c1	HPGD inh 16µM
CCN(CC)C(=O)c1ccc(S(=O)(=O)N2CCC(c3nc4ccccc4s3)CC2)cc1	PNC inhibitor -100, Lamin A splicing inconclusive
CCn1c(SCC(=O)N2CCCc3ccccc32)nnc1-c1ccoc1C	PNC inhibitor -100
CCOc1ccc(N2CC(NC(=O)c3ccc(S(=O)(=O)N4CCOCC4)cc3)CC2=O)cc1 (stereo not drawn)	none (no result: 12-hLO inh, PNC inhibitor, HPGD inh, ALDH1A1 inh)
CC(C)[C@H](NC(=O)c1ccccc1)C(=O)OCC(=O)NCCc1ccc(F)cc1	PNC inhibitor -134
Cc1cccc2cc(CN(CC3CCCO3)C(=O)c3ccco3)c(=O)[nH]c12 (stereo not drawn)	Lamin A splicing inconclusive, ALDH1A1 inh inconclusive
CCCc1nc2c(nnn2Cc2ccccc2Cl)c(=O)[nH]1	none (no result: 12-hLO inh, PNC inhibitor, HPGD inh, Lamin A splicing)
O=C(COC(=O)c1ccc(Br)o1)Nc1nc2ccccc2s1	PNC inhibitor inconclusive
COc1cc2c(cc1OC)C(COc1ccc(F)cc1)N(C(=O)c1cccc(F)c1)CC2 (stereo not drawn)	none (no result: 12-hLO inh, PNC inhibitor, HPGD inh, ALDH1A1 inh)
